# According to the supplement of paper PMC3334620:
# Whole data set: some 33,000 sequences, median “E-score (-0.5 to 0.5)” near -0.032, cut for the highest 2% near 0.36. For the sample, the highest values were picked, then their nearest neighbours and some sequences at random.
# Molecular target: T1, Sko1 (UniProt Q02100)
# T1 sequence: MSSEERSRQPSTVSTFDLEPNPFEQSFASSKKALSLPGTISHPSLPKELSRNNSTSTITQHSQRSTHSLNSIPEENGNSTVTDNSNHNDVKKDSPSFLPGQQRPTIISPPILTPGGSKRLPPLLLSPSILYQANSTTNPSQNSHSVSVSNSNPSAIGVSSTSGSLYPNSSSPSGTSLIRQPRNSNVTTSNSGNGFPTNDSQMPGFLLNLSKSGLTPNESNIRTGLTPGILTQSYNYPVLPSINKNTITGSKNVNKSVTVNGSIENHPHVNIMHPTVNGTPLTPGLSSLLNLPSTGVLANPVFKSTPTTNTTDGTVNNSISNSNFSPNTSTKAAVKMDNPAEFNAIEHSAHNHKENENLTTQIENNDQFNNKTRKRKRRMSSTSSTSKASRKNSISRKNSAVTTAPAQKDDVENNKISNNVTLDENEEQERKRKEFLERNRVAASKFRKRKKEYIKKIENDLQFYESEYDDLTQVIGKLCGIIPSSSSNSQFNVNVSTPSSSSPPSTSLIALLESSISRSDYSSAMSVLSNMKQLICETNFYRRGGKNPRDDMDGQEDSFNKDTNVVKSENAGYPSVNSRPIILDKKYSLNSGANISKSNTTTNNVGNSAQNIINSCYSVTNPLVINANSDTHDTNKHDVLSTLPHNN
# Assay: PBM E-score (8-mer binding enrichment) (E-score (-0.5 to 0.5)); higher = stronger / more preferred TF binding
# Details: protein concentration: 200 nM; construct: GST-full length
# Experimental: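 Universal 'all 10-mer' protein binding microarrays (Agilent AMADID 015681) probed with GST-tagged S. cerevisiae TFs (full-length or DBD) made by in vitro transcription/translation (PURExpress), about 100-200 nM. Bound TF was detected with fluorescent anti-GST. Each ungapped 8-mer (which stands for itself and its reverse complement) is scored by the PBM enrichment score (E-score), a modified Wilcoxon-Mann-Whitney statistic from -0.5 to +0.5, computed with the Universal PBM Analysis Suite. Scale: above 0.35 generally sequence-specific binding.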
row,Sequence,PBM E-score
1,ACGTCGTA,0.399
2,ACTCGAAA,0.0248
3,GACCTCGC,-0.122
4,GTACGCAC,0.303
5,GATGACGC,0.473
6,GTGACAAA,0.167
7,CCACGTGG,0.177
8,GGTCACAC,-0.0911
9,GTGATGCA,0.249
10,GAAACGCC,0.145
11,GGTCACTA,0.0129
12,AATACGAC,0.22
13,ACTAGATC,-0.0827
14,AGTCACCC,-0.145
15,AATACCGG,0.00982
16,AAGACCTG,-0.147
17,CCATGACG,0.475
18,ACGCACGA,0.295
19,GAGAACCA,-0.127
20,AGCCGCAG,-0.223
21,ATCATAAA,0.175
22,CCAGTCTA,-0.255

row,Sequence,PBM E-score
1,ATAACGGG,0.00173
2,CAAGAAGA,-0.0303
3,CGGTTAAC,0.0142
4,AAATGACA,0.272
5,ATAATGAT,0.278
6,AGCCCTAT,-0.331
7,CGCATACG,0.378
8,AGATCGAA,0.0696
9,CATTTACG,0.369
10,TGCGTAAA,0.404
11,ATGCGTCC,-0.124
12,ACTGACGA,0.364
13,TCCCAAAA,-0.048
14,ATGATGTG,0.379
15,CGTTACGA,0.349
16,GCGTAGAA,0.178
17,GGCACGGA,-0.233
18,AGTCATAA,0.0121
19,AGGTGTTG,0.0206
20,ACTCACGC,0.14
21,TACGTCGA,0.422
22,AAGTAGGC,-0.0531

row,Sequence,PBM E-score
1,TACGTTAA,0.413
2,GAACCTCA,-0.069
3,AACGTAAT,0.48
4,GAACGTTA,0.18
5,CGCATACA,0.0477
6,GGTGGCAA,-0.169
7,AAACGTAG,0.393
8,AAAACCAG,-0.0997
9,AGGTATGC,0.118
10,CCGTCAAG,-0.0482
11,GCAAGTCA,0.00337
12,ACATAGGG,-0.181
13,CAAGTCTA,-0.0923
14,AATTACCA,0.151
15,AATGATGG,0.189
16,TAACGTCA,0.48
17,ACACATAA,0.262
18,CCGCGTCA,0.377
19,AATGAGGT,0.324
20,CGTGAGAA,0.117
21,CCGCGTAA,0.318
22,GTCGTGTA,0.169

row,Sequence,PBM E-score
1,ACGTTTAA,0.406
2,AACTAATT,0.182
3,ACGATTAC,0.369
4,CTTGCTTC,0.0228
5,CGGAAGGA,-0.178
6,ACCCTGAA,-0.0751
7,AGACTCAC,-0.129
8,ACGGTCGG,-0.28
9,AAACCGAG,-0.175
10,CAGCGTCA,0.269
11,AGCTAGTG,-0.00092
12,CCGCAACA,0.165
13,AAGAGAAC,0.0447
14,ATGGCGTC,0.392
15,AATACGGC,0.0384
16,CCGTGTAC,-0.0602
17,GTTACTGA,0.173
18,CCAACGCA,0.117
19,AATCTAAC,0.124
20,GATGACAC,0.257
